Assay results published in PubChem BioAssay AID651812 (National Center for Advancing Translational Sciences (NCATS), 2012).
Among all 2,100 compounds or so, about 650 (31%) were called active. Roughly 16% stayed inconclusive and do not appear here. The call rests on the fitted dose curve; in most records, active means well fitted inhibition curve with a large enough effect; inconclusive means small, poorly fitted or top-dose-only effect; inactive means flat fitted curve, though single readings scatter. This is one part of the list. Entries that show only a call come without a potency.

Experiment: qHTS for inhibitors of Vif-A3G interactions: Cherry picks; further: nearly all actives have a fitted effect of over 80% in size
Settings: HeLa A3G-eYFP + Vif (tagged APOBEC3G with the HIV-1 protein that degrades it), 24 h; Potency: eYFP fluorescence increase; series mostly up to 36.9 µM
Procedure, shortened: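 HeLa cells stably expressing A3G-eYFP and Vif, cultured overnight then exposed to compounds at several concentrations for 24 hours at 37 C, 5% CO2; cellular yellow fluorescence (488 nm ex, 500-530 nm em) imaged on Acumen, MG132 positive control.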
Potency means the concentration at half of the fitted maximal effect.

Structure (SMILES) | Potency
O=C(OCCC12CC3CC(CC(C3)C1)C2)c1ccc(NCc2cc(O)ccc2O)cc1 | inactive
O=C(OCC12CC3CC(CC(C3)C1)C2)c1ccc(NCc2cc(O)ccc2O)cc1 | inactive
CCOc1ccc(N/C=C/C(=O)c2cc(OC)c(OC)c(OC)c2)cc1 | inactive
CC(C)CN(CC(C)C)S(=O)(=O)c1ccc(C(=O)Nc2sc3c(c2C(N)=O)CCN(C(C)C)C3)cc1 | 18.4 µM (active)
Nc1nonc1-c1nc2ccccc2n1Cc1ccc(F)cc1 | inactive
COc1cc(C(=O)N/N=C/c2ccccn2)cc(OC)c1OC | inactive
Cn1c(=S)c2[nH]c(SCCN3CCCC3)nc2n(C)c1=O | inactive
Cc1ccc(NC(=O)CSc2n[nH]c(-c3ccccn3)n2)cc1 | inactive
CCN(CC)c1ccc(/C=C/c2ccncc2)cc1 | 16.4 µM (active)
O=C(NCc1cccs1)C1CCN(c2ccc(S(=O)(=O)N3CCOCC3)cc2Cl)CC1 | inactive
COc1cc(/C=C2/SC(=S)N(CCC(=O)Nc3ccccc3)C2=O)cc(OC)c1OC | 18.4 µM (active)
COc1ccc(NS(=O)(=O)c2cc([N+](=O)[O-])ccc2N/N=C/c2c(C)[nH]c3ccccc23)cc1 | 14.6 µM (active)
CSC1=NC(C(Cl)(Cl)Cl)N=C(c2ccccc2)N1 (stereo not drawn) | inactive
Cc1ccc(/C=N/NC(=O)c2cc(-c3ccccc3)nc3ccccc23)o1 | inactive
Cc1ccc(-c2ccc(/C=N/NC(N)=S)o2)cc1 | inactive
COc1ccc(C(=O)Nc2ccc3c(c2)N(C)C(=O)c2ccccc2S3)cc1OC | inactive
CC(=O)Nc1ccc(-c2ccnc3c2CC(C(=O)Nc2cccc(N(C)C)c2)O3)cc1 (stereo not drawn) | inactive
COc1cc(OC)c(/C=C/c2ccc3ccccc3[n+]2C)c(OC)c1 | 10.3 µM (active)
CCN(CC)c1ccc(NC(=O)c2ccc(=O)[nH]c2)cc1S(=O)(=O)Nc1ccc(OC)cc1 | inactive
Cc1cc(N/N=C/c2ccc(O)cc2O)nc(-n2nc(C)cc2C)n1 | inactive
COc1cccc(NC(=O)Nc2nc(-c3ccc(OC)c(OC)c3)cs2)c1 | inactive
COc1cc2c(cc1OC)C1=CC(=O)C(=O)N1C(C)(C)C2 | 17.7 µM (active)
O=C(NN(c1ccccc1)c1ccccc1)c1ccc([N+](=O)[O-])o1 | inactive
CCCCCCc1cc2cc(-c3nnc(-c4ccccc4)o3)c(=O)oc2cc1O | 1.58 µM (active)
C/C(=N\NC(=O)c1cc(-c2ccncc2)nc2ccccc12)c1ccc(N2CCOCC2)cc1 | inactive

Structure (SMILES) | Potency
O=C1NC(c2ccc(Br)cc2)Nc2ccccc21 (stereo not drawn) | inactive
O=C(O)Cc1sc(NC2CCCCC2)nc1-c1ccc(Cl)cc1 | inactive
O=C(OCc1ccccc1)c1ccc(NCc2cc(O)ccc2O)cc1 | inactive
O=C(N/N=C/c1ccc2c(c1)OCO2)c1cccc2ccccc12 | inactive
Cc1cc(NC(=O)c2ccco2)cc(-c2nc3cc(Cl)ccc3o2)c1O | 18.4 µM (active)
O=C(NC1C/C(=N/O)c2cc3c(cc21)OCO3)C(F)(F)F (stereo not drawn) | inactive
C/C(=N\NC(N)=S)C12CC3CC(CC(C3)C1)C2 | inactive
CCN(CC)c1ccc(/C=c2/sc3nnc(-c4ccccc4C)n3c2=O)cc1 | 25.9 µM (active)
Cc1cc(NC(=O)NC(=O)c2ccccc2NC(=O)C(C)N)ccc1Oc1ncc(Br)cn1 (stereo not drawn) | inactive
O=C1OC(Nc2nc(-c3ccc(F)cc3)cs2)c2ccccc21 (stereo not drawn) | inactive
COc1ccc(-n2c(O)c(/C=N/NS(=O)(=O)c3ccc(C)cc3)c3ccccc3c2=O)cc1OC | 18.4 µM (active)
CCCN1CCc2c(sc(NC(=O)c3ccc(S(=O)(=O)N(C)c4ccccc4)cc3)c2C(N)=O)C1 | 16.4 µM (active)
Cc1c(C(=O)N2CCOCC2)[nH]c2c1C(=O)CC(c1ccccc1Cl)C2 (stereo not drawn) | inactive
O=C(NC12CC3CC(CC(C3)C1)C2)c1ccc([N+](=O)[O-])o1 | inactive
O=C(N/N=C/c1cccc2ccccc12)c1cc2ccccc2o1 | inactive
N#C/C(=C/c1ccc(N2CCCCCC2)o1)c1ccc(Cl)cc1 | 0.651 µM (active)
Cc1ccc(C)c(N2CCN(C(=O)c3cccn4c(=O)c5sccc5nc34)CC2)c1 | inactive
Cc1ccc2nc(-c3ccccn3)c(Nc3ccccc3C)n2c1 | inactive
COc1cc(CNCCSc2nnnn2C)ccc1OCc1c(F)cccc1Cl | inactive
Cc1ccc2c(c1)C=CC(C#N)N2C(=O)c1ccccc1 (stereo not drawn) | inactive
COc1cc(/C=C(\C#N)c2nc3ccccc3s2)ccc1OCC(=O)Nc1ccccc1 | 17.7 µM (active)
O=C(NCc1ccccc1)C1Cc2c(-c3cccc(F)c3)ccnc2O1 (stereo not drawn) | inactive
COc1ccccc1NS(=O)(=O)c1cc([N+](=O)[O-])ccc1N/N=C/c1sc(N2CCOCC2)nc1-c1ccccc1 | 2.06 µM (active)
O=C(Nc1ccc(N2CCOCC2)cc1)c1cccc2ccccc12 | inactive
Cc1noc(C)c1CSc1nc2ccccc2c(=O)n1-c1ccccc1 | inactive

Structure (SMILES) | Potency
CCN(CC)c1ccc2cc(-c3nc(-c4ccc(Cl)cc4Cl)cs3)c(=O)oc2c1 | 2.91 µM (active)
Cc1ccc2ccc3c(c2n1)NS(=O)(=O)c1ccc(C(F)(F)F)cc1-3 | inactive
Cc1cc(C)c(/C=C2\C(=O)Nc3ccccc32)[nH]1 | 18.4 µM (active)
Oc1ccc(-c2nc(-c3ccc(O)c(O)c3)cs2)cc1 | inactive
Cc1cc(C)cc(NC(=O)Cn2cc(C(=O)C3CCCCC3)c3ccccc32)c1 | 20.6 µM (active)
CC(C)n1c(O)c(N=Nc2ccc(Cl)nn2)c2ccccc21 | 16.4 µM (active)
CC1CC(C)CN(CC(=O)c2c[nH]c3ccccc23)C1 (stereo not drawn) | 18.4 µM (active)
CC1(C)Cc2nc3sc4c(=O)n(CC(=O)NCc5ccccc5)cnc4c3cc2CO1 | inactive
N#Cc1c(C(F)(F)F)cc(-c2cccs2)nc1SCC(=O)Nc1cccc(Cl)c1 | inactive
CCCOc1ccccc1C1CC(=O)Nc2cc3c(cc21)OCO3 (stereo not drawn) | inactive
Cc1cc(NC(=O)COC(=O)c2ccc(S(=O)(=O)N3CCCc4ccccc43)cc2)no1 | inactive
Cc1cc(C)c2nccc(/C=C/c3ccc(N(C)C)cc3)c2c1 | 16.4 µM (active)
Cc1ccc(CNC(=O)Cc2ccc(-n3cccc3)cc2)cc1 | inactive
CCC/C=N/NC(=O)c1[nH]c2c([N+](=O)[O-])cccc2c1C | inactive
O=C1CCCN1c1ccc(S(=O)(=O)Nc2ccc3c(c2)OCCO3)cc1 | inactive
CC1(C)CC(=O)C(C=Nc2cc(C(=O)c3ccccc3)ccc2N)=C(O)C1 | 20.6 µM (active)
COc1ccc2cc(-c3nc(Cl)c4c5c(sc4n3)CC(C)CC5)c(=O)oc2c1 (stereo not drawn) | 4.11 µM (active)
Cc1cccc(-c2noc(-c3ccc(NCc4ccco4)c([N+](=O)[O-])c3)n2)c1 | 16.4 µM (active)
COc1cccc(C2=CC(c3cccs3)n3nnnc3N2)c1 (stereo not drawn) | inactive
O=C(N/N=C/c1ccc2c(c1)OCO2)c1cc(-c2ccco2)nc2ccccc12 | inactive
COc1cc(/C=C/C(=O)c2ccc(O)cc2)ccc1OCC#N | inactive
CCOC(=O)c1csc(NC(=O)c2cc(-c3ccccn3)nc3ccccc23)n1 | inactive
Cc1ccc(-c2nc3sc(C#N)c(N)n3c(=O)c2C#N)cc1 | 18.4 µM (active)
Cc1ccc(C(=O)c2cc([N+](=O)[O-])ccc2N2CCN(C)CC2)cc1 | inactive
CCn1nc(-c2ccccc2)c2nc3ccccc3nc21 | 16.4 µM (active)

Structure (SMILES) | Potency
CCN(CC)c1ccc2cc(-c3nc(-c4cc(OC)c(OC)c(OC)c4)no3)c(=O)oc2c1 | 0.58 µM (active)
CC1(C(=O)NCc2ccccc2)Cc2c(-c3cccc(C(N)=O)c3)ccnc2O1 (stereo not drawn) | inactive
COc1cc(/C=N\Nc2ccc([N+](=O)[O-])cc2)ccc1OCC(=O)Nc1ccc(C)c(C)c1 | 8.2 µM (active)
CCOc1ccccc1Nc1nnc(-c2cc3cc(OC)ccc3oc2=O)s1 | 7.31 µM (active)
Cc1cc2nc3s/c(=C/c4ccc(-c5ccccc5C(=O)O)o4)c(=O)n3c2cc1C | 20.6 µM (active)
Fc1ccc2nc3[nH]c4ccccc4c3nc2c1 | 1.4 µM (active)
CCn1ncc(/C=N\NC(=O)c2csc3ccccc23)c1C | inactive
COc1ccc(NC(=S)NN(C)C(=S)Nc2ccc(OC)cc2)cc1 | inactive
Cc1ccc(CNC(=O)c2cccc3c2C(=O)c2ccc(N4CCC(C)CC4)cc2S3(=O)=O)cc1 | 20.6 µM (active)
CC(C)(C)C(=O)c1sc2nc(-c3cccs3)cc(C(F)(F)F)c2c1N | 1.3 µM (active)
Cc1cccc2cc3c(N)c(C(=O)N4CCc5ccccc54)sc3nc12 | 8.2 µM (active)
COc1ccc(NC(=O)C2Cc3c(-c4cccc(NC(C)=O)c4)ccnc3O2)cn1 (stereo not drawn) | inactive
C=CCn1c(O)c(N=NC(=O)CNC(=O)c2ccco2)c2ccccc21 | inactive
CCOC(=O)c1cnc(-n2nc(C)cc2C)nc1NNc1cc(C)nc(-c2ccccc2)n1 | inactive
CCOc1cccc(-n2nnnc2-c2ccc(OC)cc2)c1 | inactive
c1ccc(N=NC2=NN(c3ccccc3)CS2)cc1 | inactive
O=c1[nH]c(NCc2ccco2)nnc1Cc1ccccc1Cl | inactive
CCc1ccc(C(=O)NC(=S)Nc2ccc(N3CCOCC3)cc2)cc1 | inactive
COc1ccc(OCCCC(=O)N2CCN(S(=O)(=O)c3cccc(F)c3)CC2)cc1 | inactive
CC(C)(C)OC(=O)NCc1ccc(NC(=O)c2nc[nH]c2C(=O)NCCCNC(=O)c2[nH]cnc2C(=O)Nc2ccc(CNC(=O)OC(C)(C)C)cc2)cc1 | inactive
CSCC[C@H](NC(=O)[C@H](Cc1ccccc1)n1c(=O)[nH]c2ccccc2c1=O)C(=O)N1CCC[C@@H]1C(=O)O | inactive
COc1ccc(C2=NOC(C(=O)NCc3cccs3)C2)cc1OC (stereo not drawn) | inactive
CCOc1ccc(S(=O)(=O)NCc2ccccn2)cc1NC(=O)c1ccccc1 | inactive
